The text below walks through data of paper PMC7862700, “An all-to-all approach to the identification of sequence-specific readers for epigenetic DNA modifications on cytosine”.

Test in all cases: DAPPL (digital affinity profiling via proximity ligation, sequencing); 10 mM Tris-HCl pH 7.5, 50 mM NaCl, 1 mM DTT, 4% glycerol, room temperature, 30 min; GST-TFs on glutathione beads, 16-mer random dsDNA library, 0.1% formaldehyde crosslink after washing; high values mean tight binding
For test [1], the target named is T1, FEV (Homo sapiens, UniProt Q99581 1-238).
T1 sequence: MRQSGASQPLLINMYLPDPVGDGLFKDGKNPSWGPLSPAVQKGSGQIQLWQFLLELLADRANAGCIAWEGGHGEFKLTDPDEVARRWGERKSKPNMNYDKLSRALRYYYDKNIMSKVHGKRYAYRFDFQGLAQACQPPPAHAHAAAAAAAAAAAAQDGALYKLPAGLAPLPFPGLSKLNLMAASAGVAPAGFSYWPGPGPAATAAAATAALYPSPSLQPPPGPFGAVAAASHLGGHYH
Conditions: protein: recombinant; tags: N-terminal GST; dsDNA, one strand shown. In short, it runs like this: (§1)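 Binding signal is given per hexamer as its read frequency for a factor divided by its frequency in the tag-only sample. GST-fused human transcription factors were expressed in yeast, captured on glutathione beads, barcoded with DNA and pooled with that sample, then incubated with 200 nmole of a 16-mer random double-stranded DNA library in Tris/NaCl/DTT/glycerol buffer for 30 min at room temperature. The pools were then washed, crosslinked, proximity-ligated, amplified by PCR and sequenced on an Illumina NextSeq500.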

Test [2] concerns the target ETV5 (Homo sapiens, UniProt P41161 1-510). Conditions: protein: recombinant; tags: N-terminal GST; dsDNA, one strand shown. In short, it runs like this:
as §1

For test [3], the target named is HSF1 (Homo sapiens, UniProt Q00613 1-529). The conditions noted are these: protein: recombinant; tags: N-terminal GST; chain copies: 3; dsDNA, one strand shown. A digest of the protocol: as §1
Chain of HSF1 (Q00613 whole entry): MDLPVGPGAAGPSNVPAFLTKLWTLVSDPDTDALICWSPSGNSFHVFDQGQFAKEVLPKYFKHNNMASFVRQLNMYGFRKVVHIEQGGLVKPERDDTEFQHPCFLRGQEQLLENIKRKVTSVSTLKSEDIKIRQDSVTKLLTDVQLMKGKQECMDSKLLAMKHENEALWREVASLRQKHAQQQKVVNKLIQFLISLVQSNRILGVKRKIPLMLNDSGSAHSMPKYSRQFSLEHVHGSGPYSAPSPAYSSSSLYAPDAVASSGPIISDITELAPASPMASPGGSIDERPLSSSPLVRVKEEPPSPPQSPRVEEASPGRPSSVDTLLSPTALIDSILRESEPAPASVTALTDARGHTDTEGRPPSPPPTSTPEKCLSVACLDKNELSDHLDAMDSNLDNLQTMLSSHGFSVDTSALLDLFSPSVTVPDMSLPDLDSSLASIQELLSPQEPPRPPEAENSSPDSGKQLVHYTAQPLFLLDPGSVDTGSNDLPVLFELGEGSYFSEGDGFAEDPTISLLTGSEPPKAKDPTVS
Test [4] deals with T2, SPIC (Homo sapiens, UniProt Q8N5J4 1-248).
T2 sequence: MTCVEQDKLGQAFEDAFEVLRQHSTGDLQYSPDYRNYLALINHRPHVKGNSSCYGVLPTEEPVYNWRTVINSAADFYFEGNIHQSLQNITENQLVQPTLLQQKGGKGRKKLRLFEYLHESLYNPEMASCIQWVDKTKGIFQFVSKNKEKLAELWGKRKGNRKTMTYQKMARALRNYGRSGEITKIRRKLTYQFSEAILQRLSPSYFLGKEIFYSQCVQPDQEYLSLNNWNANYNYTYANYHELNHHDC
The conditions noted are these: protein: recombinant; tags: N-terminal GST; dsDNA, one strand shown. In short, it runs like this:
as §1

Test [5] concerns the target ELF4 (Homo sapiens, UniProt Q99607 1-663). Conditions: protein: recombinant; tags: N-terminal GST; dsDNA, one strand shown. In short, it runs like this: as §1
For test [6], the target named is T3, ELK4 (Homo sapiens, UniProt P28324-2 1-405).
T3 sequence: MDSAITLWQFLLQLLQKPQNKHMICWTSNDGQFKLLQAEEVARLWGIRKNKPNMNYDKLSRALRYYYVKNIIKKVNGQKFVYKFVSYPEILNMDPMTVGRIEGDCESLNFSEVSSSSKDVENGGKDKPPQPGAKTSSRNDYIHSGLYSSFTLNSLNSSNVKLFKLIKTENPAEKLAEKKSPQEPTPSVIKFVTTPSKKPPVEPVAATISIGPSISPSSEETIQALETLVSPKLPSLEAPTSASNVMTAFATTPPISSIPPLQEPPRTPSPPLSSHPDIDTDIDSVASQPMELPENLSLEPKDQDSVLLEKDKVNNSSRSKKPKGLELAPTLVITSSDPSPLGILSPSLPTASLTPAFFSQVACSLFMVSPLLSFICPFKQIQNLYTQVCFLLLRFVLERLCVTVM
Conditions: protein: recombinant; tags: N-terminal GST; dsDNA, one strand shown. In short, it runs like this: as §1

The target of test [7] is T4, ETV2 (Homo sapiens, UniProt O00321 1-342).
T4 sequence: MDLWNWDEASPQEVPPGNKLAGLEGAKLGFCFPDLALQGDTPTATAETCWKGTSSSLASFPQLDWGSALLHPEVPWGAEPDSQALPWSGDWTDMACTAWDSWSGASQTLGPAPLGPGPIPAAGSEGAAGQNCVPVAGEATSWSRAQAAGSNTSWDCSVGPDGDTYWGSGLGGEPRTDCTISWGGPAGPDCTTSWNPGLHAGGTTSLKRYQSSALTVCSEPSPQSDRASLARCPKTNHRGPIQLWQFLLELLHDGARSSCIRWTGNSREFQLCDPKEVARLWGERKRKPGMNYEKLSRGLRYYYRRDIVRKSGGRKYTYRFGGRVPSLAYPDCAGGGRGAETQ
The conditions noted are these: protein: recombinant; tags: N-terminal GST; dsDNA, one strand shown. A digest of the protocol: as §1

In test [8] the target is T5, ELF3 (Homo sapiens, UniProt P78545 1-371).
T5 sequence: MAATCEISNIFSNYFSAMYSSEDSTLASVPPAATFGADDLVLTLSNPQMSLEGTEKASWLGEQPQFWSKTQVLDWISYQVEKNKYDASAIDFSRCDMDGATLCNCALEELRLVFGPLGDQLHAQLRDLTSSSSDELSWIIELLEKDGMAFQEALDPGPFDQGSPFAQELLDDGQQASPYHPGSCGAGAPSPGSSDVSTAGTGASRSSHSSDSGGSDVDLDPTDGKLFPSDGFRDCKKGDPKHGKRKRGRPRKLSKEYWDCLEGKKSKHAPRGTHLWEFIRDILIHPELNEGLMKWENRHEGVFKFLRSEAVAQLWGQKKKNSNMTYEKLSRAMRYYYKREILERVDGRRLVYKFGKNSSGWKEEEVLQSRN
Conditions: protein: recombinant; tags: N-terminal GST; dsDNA, one strand shown. In short, it runs like this: as §1

The target in test [9] is CRX (Homo sapiens, UniProt O43186 1-299). The conditions noted are these: protein: recombinant; tags: N-terminal GST; dsDNA, one strand shown. In short, it runs like this:
as §1

Test [10] addresses ETV1 (Homo sapiens, UniProt P50549 1-477). Conditions: protein: recombinant; tags: N-terminal GST; dsDNA, one strand shown. A digest of the protocol: as §1
The target in test [11] is T6, ERF (Homo sapiens, UniProt P50548 1-548).
T6 sequence: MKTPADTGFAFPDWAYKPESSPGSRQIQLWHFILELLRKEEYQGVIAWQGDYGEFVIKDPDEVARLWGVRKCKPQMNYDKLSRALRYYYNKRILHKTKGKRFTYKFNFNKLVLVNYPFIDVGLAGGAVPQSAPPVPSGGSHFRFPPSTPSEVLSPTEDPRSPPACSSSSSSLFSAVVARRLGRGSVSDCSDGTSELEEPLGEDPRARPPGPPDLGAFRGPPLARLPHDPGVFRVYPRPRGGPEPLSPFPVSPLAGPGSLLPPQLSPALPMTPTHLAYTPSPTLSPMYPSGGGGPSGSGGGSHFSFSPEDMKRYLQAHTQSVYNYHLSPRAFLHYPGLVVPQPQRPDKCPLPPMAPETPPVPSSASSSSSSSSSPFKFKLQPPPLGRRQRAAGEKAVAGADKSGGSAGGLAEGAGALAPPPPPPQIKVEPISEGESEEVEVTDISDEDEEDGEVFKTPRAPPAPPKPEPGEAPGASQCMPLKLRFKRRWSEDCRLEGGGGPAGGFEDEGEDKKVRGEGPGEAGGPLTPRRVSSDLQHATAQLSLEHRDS
The conditions noted are these: protein: recombinant; tags: N-terminal GST; dsDNA, one strand shown. In short, it runs like this:
as §1

The target in test [12] is T7, ETV3L (Homo sapiens, UniProt Q6ZN32 1-361).
T7 sequence: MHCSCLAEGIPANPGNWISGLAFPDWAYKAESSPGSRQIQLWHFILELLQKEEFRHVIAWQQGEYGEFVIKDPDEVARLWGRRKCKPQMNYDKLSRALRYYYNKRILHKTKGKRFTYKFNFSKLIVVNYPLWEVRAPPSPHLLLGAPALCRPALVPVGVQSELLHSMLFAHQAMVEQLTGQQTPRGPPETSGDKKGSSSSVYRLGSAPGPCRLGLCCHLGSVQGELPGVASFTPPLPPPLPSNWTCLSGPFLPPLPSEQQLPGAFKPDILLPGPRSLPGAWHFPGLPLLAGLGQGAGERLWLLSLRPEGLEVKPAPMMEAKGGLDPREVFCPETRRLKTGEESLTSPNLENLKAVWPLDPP
Conditions: protein: recombinant; tags: N-terminal GST; dsDNA, one strand shown. A digest of the protocol: as §1

Test [13] addresses T8, ETS2 (Homo sapiens, UniProt P15036 1-469).
T8 sequence: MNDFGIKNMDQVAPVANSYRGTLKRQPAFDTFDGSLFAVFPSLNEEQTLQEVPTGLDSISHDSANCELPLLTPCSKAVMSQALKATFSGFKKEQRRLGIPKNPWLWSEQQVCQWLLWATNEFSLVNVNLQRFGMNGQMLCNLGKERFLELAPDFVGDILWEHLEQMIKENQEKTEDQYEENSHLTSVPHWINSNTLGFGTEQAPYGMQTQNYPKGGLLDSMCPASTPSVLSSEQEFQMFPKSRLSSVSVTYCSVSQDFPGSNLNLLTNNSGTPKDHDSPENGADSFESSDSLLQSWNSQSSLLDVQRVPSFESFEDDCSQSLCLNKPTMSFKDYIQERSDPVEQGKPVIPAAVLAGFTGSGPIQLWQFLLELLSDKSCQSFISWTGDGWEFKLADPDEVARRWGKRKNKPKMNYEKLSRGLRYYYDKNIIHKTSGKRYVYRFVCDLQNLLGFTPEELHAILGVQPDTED
The conditions noted are these: protein: recombinant; tags: N-terminal GST; dsDNA, one strand shown. In short, it runs like this: as §1

Test [14] concerns the target T9, SPDEF (Homo sapiens, UniProt O95238 1-335).
T9 sequence: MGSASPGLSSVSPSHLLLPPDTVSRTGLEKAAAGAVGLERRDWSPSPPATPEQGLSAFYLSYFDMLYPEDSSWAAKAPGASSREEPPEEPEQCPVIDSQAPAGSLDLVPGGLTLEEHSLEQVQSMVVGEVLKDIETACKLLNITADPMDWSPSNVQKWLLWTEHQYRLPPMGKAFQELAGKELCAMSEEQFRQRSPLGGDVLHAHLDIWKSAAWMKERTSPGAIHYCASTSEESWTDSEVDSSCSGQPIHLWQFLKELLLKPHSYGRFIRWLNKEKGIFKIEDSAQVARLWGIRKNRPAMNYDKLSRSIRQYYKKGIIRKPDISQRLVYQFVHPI
Conditions: protein: recombinant; tags: N-terminal GST; dsDNA, one strand shown. In short, it runs like this:
as §1

The target in test [15] is T10, ETV7 (Homo sapiens, UniProt Q9Y603 1-341).
T10 sequence: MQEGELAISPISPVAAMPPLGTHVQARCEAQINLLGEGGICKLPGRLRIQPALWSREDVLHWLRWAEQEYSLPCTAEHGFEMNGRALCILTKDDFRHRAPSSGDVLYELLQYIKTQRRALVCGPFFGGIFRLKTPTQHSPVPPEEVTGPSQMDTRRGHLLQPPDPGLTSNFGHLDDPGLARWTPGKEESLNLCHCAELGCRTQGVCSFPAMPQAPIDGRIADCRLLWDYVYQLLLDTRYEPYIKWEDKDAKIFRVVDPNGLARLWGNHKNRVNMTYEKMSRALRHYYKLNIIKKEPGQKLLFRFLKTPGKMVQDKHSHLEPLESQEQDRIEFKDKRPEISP
The conditions noted are these: protein: recombinant; tags: N-terminal GST; dsDNA, one strand shown. A digest of the protocol:
as §1

In test [16] the target is T11, ELF5 (Homo sapiens, UniProt Q9UKW6-2 1-255).
T11 sequence: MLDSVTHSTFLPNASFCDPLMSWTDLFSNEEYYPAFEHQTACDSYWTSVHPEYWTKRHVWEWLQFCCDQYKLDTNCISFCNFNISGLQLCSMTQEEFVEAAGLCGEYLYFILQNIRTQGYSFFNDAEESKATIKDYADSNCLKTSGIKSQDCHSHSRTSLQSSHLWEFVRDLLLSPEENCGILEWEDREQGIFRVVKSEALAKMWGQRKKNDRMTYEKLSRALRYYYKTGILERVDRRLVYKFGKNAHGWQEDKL
The conditions noted are these: protein: recombinant; tags: N-terminal GST; dsDNA, one strand shown. In short, it runs like this:
as §1

Test [17] has as its target T12, ETV3 (Homo sapiens, UniProt P41162-2 1-143).
T12 sequence: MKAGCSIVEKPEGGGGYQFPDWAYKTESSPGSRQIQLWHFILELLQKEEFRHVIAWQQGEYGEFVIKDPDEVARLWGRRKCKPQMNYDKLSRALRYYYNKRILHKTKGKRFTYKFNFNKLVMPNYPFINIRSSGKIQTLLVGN
Conditions: protein: recombinant; tags: N-terminal GST; dsDNA, one strand shown. In short, it runs like this: as §1

The target in test [18] is ETV6 (Homo sapiens, UniProt P41212 1-452). The conditions noted are these: protein: recombinant; tags: N-terminal GST; dsDNA, one strand shown. In short, it runs like this:
as §1

Chain of ELF4 (Q99607 whole entry): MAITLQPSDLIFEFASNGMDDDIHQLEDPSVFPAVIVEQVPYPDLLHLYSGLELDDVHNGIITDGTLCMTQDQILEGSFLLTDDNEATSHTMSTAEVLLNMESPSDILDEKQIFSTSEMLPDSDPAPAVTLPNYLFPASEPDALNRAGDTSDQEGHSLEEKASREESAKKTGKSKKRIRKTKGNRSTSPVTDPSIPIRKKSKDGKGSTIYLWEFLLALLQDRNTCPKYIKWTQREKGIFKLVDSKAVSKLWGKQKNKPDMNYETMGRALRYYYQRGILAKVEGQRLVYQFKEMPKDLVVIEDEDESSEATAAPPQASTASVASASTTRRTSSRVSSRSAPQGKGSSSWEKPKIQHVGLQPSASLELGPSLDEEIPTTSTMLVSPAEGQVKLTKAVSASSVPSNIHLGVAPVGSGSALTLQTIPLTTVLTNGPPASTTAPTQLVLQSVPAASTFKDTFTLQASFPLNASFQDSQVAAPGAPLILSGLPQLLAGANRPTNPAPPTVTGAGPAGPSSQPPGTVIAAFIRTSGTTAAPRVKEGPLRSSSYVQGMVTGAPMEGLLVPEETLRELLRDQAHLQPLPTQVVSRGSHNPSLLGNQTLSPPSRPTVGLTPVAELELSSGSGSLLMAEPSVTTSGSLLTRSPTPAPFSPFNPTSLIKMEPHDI
Chain of ETV5 (P41161 whole entry): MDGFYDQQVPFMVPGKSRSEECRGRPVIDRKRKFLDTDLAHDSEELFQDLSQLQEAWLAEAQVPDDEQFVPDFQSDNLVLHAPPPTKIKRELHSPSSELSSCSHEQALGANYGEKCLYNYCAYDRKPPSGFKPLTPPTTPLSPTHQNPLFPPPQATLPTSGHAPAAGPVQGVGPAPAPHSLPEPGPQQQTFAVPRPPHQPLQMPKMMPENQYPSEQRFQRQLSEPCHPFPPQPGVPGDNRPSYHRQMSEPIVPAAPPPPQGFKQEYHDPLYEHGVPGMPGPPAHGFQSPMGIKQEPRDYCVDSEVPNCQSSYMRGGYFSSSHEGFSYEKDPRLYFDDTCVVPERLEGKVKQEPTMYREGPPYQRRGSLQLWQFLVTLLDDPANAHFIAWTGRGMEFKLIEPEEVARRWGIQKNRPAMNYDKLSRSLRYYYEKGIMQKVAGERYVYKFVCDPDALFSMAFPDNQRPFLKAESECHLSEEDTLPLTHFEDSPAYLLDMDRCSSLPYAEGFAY
Chain of ETV1 (P50549 whole entry): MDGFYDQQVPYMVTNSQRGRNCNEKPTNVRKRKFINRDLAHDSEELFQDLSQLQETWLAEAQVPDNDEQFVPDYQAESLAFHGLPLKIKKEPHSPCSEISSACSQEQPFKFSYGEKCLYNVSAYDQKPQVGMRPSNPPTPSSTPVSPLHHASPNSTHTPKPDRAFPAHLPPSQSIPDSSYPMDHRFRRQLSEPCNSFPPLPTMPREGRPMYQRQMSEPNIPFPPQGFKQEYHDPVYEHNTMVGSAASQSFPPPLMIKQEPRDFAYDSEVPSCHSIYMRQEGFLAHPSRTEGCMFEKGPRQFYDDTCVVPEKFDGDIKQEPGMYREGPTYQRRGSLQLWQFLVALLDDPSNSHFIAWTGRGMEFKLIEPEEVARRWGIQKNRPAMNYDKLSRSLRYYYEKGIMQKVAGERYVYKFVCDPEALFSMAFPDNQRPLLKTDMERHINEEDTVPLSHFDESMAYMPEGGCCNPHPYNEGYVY
Chain of CRX (O43186 whole entry): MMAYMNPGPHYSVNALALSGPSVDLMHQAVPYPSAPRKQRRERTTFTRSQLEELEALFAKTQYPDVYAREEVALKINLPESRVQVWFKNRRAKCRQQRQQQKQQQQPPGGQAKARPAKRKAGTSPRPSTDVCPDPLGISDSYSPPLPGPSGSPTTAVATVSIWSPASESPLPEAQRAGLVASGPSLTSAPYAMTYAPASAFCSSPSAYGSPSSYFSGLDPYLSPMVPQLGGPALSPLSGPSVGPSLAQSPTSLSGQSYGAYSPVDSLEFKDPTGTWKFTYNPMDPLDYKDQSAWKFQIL
Chain of ETV6 (P41212 whole entry): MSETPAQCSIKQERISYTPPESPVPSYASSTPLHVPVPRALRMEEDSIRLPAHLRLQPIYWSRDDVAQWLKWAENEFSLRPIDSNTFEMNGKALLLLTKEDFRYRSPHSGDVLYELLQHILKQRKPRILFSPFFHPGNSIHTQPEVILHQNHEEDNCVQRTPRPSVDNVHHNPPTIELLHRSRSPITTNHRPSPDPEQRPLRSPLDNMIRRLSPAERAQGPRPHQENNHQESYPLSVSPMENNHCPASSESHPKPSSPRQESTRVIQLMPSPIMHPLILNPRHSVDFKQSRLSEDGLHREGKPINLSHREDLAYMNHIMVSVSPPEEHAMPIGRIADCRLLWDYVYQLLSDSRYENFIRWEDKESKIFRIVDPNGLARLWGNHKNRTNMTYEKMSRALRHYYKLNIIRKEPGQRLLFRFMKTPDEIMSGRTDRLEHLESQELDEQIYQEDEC

Turning to CATCTT, the binding signal in test [1] was 1.16 fold enrichment (6-mer frequency, TF over GST control); in test [2], 1.21 fold enrichment (6-mer frequency, TF over GST control); in [3], 1.17 fold enrichment (6-mer frequency, TF over GST control); in [4], 1.11 fold enrichment (6-mer frequency, TF over GST control); in test [5], 1.12 fold enrichment (6-mer frequency, TF over GST control); in test [6], 1.31 fold enrichment (6-mer frequency, TF over GST control). Further, the binding signal in test [7] was 1.29 fold enrichment (6-mer frequency, TF over GST control); in test [8] it was 1.23 fold enrichment (6-mer frequency, TF over GST control); in [9], 1.33 fold enrichment (6-mer frequency, TF over GST control); in [10], 1.24 fold enrichment (6-mer frequency, TF over GST control); in test [11], 1.26 fold enrichment (6-mer frequency, TF over GST control); in test [12], 1.28 fold enrichment (6-mer frequency, TF over GST control). For the same sequence, the binding signal in test [13] is 1.23 fold enrichment (6-mer frequency, TF over GST control); in test [14], 1.03 fold enrichment (6-mer frequency, TF over GST control); in test [15] it was 1.25 fold enrichment (6-mer frequency, TF over GST control); in test [16], 1.17 fold enrichment (6-mer frequency, TF over GST control); in test [17], 1.18 fold enrichment (6-mer frequency, TF over GST control); in test [18], 1.25 fold enrichment (6-mer frequency, TF over GST control).
